For 91 molecules, enhancement results are on record in PubChem BioAssay AID493056 (National Center for Advancing Translational Sciences (NCATS), 2011).

Values joined by “and” are separate entries in the source; they are usually repeats but may differ in a detail not shown here. Identical values can stand only once. The whole screen tested about 360,000 compounds, of which about 2,400 (0.67%) were called active. No stated cut-off is given here; in the data, active means enhancement above about 30%; inactive means the rest. This excerpt belongs to a sample that is enriched for actives. Some compounds were tested as several samples or in several runs, with calls that do not always agree.

Chain of Thyrotropin-releasing hormone receptor (Homo sapiens) (P34981 whole entry, looked up): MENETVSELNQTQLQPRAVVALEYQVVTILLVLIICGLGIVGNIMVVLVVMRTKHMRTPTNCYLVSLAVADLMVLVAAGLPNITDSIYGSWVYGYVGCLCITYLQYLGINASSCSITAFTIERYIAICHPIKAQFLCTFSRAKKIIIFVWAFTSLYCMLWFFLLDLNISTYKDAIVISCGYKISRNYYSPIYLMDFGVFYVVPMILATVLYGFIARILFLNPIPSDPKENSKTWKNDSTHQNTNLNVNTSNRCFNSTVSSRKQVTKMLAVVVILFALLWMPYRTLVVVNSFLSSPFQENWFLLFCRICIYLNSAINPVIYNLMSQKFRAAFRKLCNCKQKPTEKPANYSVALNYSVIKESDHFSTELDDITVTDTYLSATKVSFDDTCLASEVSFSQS

The target in this assay is Thyrotropin-releasing hormone receptor (Homo sapiens) (UniProt P34981). Description: qHTS for Small Molecule Agonists and Allosteric Enhancers of Human TRH Receptor: Primary Screen for Enhancers. Further: 0% is about no effect. To be noted: TRHR cells, fluo-8 calcium fluorescence, EC20 TRH enhancement; at 2 µM; stronger effect = higher value. The method, boiled down:
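Enhancer read-out: after compound pinning and an initial kinetic agonist-mode read, an EC20 of TRH (10 nM final) was injected and fluo-8 calcium signal (Ex 480/Em 530) followed at 1 s/cycle for 100 cycles in TRHR-expressing cells.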
Consider `O=C(NCc1ccc2c(c1)OCO2)C12CC3CC(CC(C3)C1)C2`, for which the enhancement is -3.78% (inactive).
Under `Cc1cccnc1CCNC(=O)C1CCC(=O)N(Cc2cccc(F)c2)C1` (stereo unspecified) stands -0.481% (inactive); under `COc1ccc(CCNC(=O)CCCn2c(=O)c3ccccc3n(Cc3ccc(F)cc3Cl)c2=O)cc1OC`, 4.63% (inactive).
With `Cc1ccc(NC(=O)CSc2nc3c([nH]c4ccccc43)c(=O)n2-c2ccccc2)cc1Cl`, the enhancement was -2.92% (inactive).
For `CCOc1ccc(CNC(=O)c2cc(=O)[nH]c3ccc(S(=O)(=O)N4CCCCC4)cc23)cc1`, the enhancement is 5.17% (inactive).
For `CCCc1cc(=O)[nH]c(SCC(=O)c2c(N)n(CC(C)C)c(=O)n(C)c2=O)n1`, the enhancement was 38.3% (active).
As to `Oc1c(Br)cccc1/C=N/Nc1c(F)c(F)c(F)c(F)c1F`, the enhancement is 35.3% (active).
For the molecule `CC(C)Cn1c(N)c(C(=O)COC(=O)CN2C(=O)C3CC=CCC3C2=O)c(=O)n(C)c1=O` (stereo unspecified), the enhancement was 0.142% (inactive).
On to `Cc1cccc(-c2nnc(SCC(=O)N3CCCc4ccccc43)o2)c1`, for which the enhancement is -6.5% (inactive).
`COC(=O)c1c(NC(=O)C(C)Oc2ccc(Cl)c(C)c2)sc(C)c1C` (stereo unspecified): the enhancement was -3.22% (inactive).
In the case of `O=C(Cn1c(=O)nc(-c2ccccc2)c2cc(Cl)ccc21)NCc1ccc(Cl)cc1`, the enhancement is 10.8% (inactive).
Take `Cc1ccc(NC(=O)CCCn2c(=O)c3cccn3c3ccccc32)cc1Cl`: the enhancement is 1.3% (inactive).
The value for `COc1ccc(-n2nc(C(=O)NCCc3ccc(Cl)cc3)c3c4ccccc4n(C)c3c2=O)cc1Cl` was -3.1% (inactive); that for `COc1ccc(CCNC(=O)c2cn(C)c3ccc(S(=O)(=O)N(C)C4CCCCC4)cc3c2=O)cc1OC` was -14.3% (inactive); that for `O=C(CSc1nnc(CNC(=O)c2ccccc2)n1-c1ccc(F)cc1)Nc1ccccc1F` was 1.22% (inactive).
For the molecule `Cc1ccc(C)c(CN2C(=O)c3ccccc3S(=O)c3ccc(C(=O)N4CCOCC4)cc32)c1` (stereo unspecified), the enhancement was 30.5% (active).
For the molecule `CC(C)C1Nc2c(C(=O)O)cccc2C(Nc2ccccc2C(=O)O)C1(C)C` (stereo unspecified), the enhancement was 30.3% (active).
As for `Cc1csc(CN(C)C(=O)CC2C(=O)NCCN2CC(C)(C)C)n1` (stereo unspecified), the enhancement is 44.2% (active).
Take `Cc1ccc(C)c(NC(=O)CSC2=Nc3ccccc3N=C(c3ccc(F)cc3)C2)c1`: the enhancement was -0.667% (inactive).
Under `Cc1ccc(C(=O)Nc2cc3c(cc2N2CCCC2)n(C)c(=O)c(=O)n3C)cc1` stands 32.4% (active).
Consider `COC(=O)c1ccccc1NC(=O)c1ccc2c(=O)n3c(nc2c1)CCCCC3`, for which the enhancement is 1.88% (inactive).
Regarding `COC(=O)c1cccc(NC(=O)CSc2nc(C)cc(=O)[nH]2)c1`, the enhancement is 36.7% (active).
In the case of `O=C(NCC(=O)N(CC1CCCO1)C(C(=O)NC1CCCCC1)c1ccccc1)c1ccco1` (stereo unspecified), the enhancement is 35.9% (active).
With `CC1=NCCN1S(=O)(=O)c1cccc([N+](=O)[O-])c1`, the enhancement is 18.4% (inactive).
On to `CCOC(=O)N1CCC(NC(=O)c2cnn(-c3cccc(C)c3)c2C2CCN(C(=O)OC(C)(C)C)CC2)CC1`, for which the enhancement was 5.75% (inactive).
In the case of `O=S(=O)(c1ccc2c(c1)OCCCO2)N1CCN(S(=O)(=O)c2c(F)cccc2F)CC1`, the enhancement was 2.65% (inactive).
On to `Cc1ccc(C)c(N2CCN(CCCNC(=O)Nc3ccc(Cl)cc3)CC2)c1`, for which the enhancement was 2.7% (inactive).
Under `COc1ccc(NC(=O)c2sc3nc(-c4cc5cccc(OC)c5oc4=O)[nH]c(=O)c3c2C)cc1` stands 8.15% (inactive); under `O=C(CNC(=O)c1ccc(Cl)cc1Cl)OC(C(=O)Nc1cc(C(F)(F)F)ccc1Cl)c1ccccc1` (stereo unspecified), 10.6% (inactive).
For the molecule `COc1cc(OC)cc(C(=O)NCCc2csc3nc(-c4ccccc4F)nn23)c1`, the enhancement was -2.81% (inactive).
As to `Cc1ccc(C2CCN(C(=O)c3cnn(-c4ccccc4Cl)c3C3CCN(C(=O)OC(C)(C)C)CC3)C2)cc1` (stereo unspecified), the enhancement is 3.84% (inactive).
With `O=C(NCc1ccccc1Cl)c1cccn1-c1nnc(N2CCCCC2)s1`, the enhancement was -0.339% (inactive).
As to `CCOC(=O)CNC(=O)c1cc2c(=O)n3cccc(C)c3nc2s1`, the enhancement is -2% (inactive).
`COc1ccccc1C(=O)Nc1c(C(=O)Nc2ccc(C)cc2)oc2ccccc12`: the enhancement was 1.48% (inactive).
The value for `Cc1c(C(=O)Nc2cccc(Cl)c2)oc2ccc(S(=O)(=O)N3CCOCC3)cc12` was -6.24% (inactive).
The value for `Cc1ccccc1OCc1nc2c3cnn(-c4ccccc4F)c3ncn2n1` was 8.56% (inactive).
Regarding `CC(C)Oc1ccc(NC(=O)c2cc3ccccc3o2)cc1`, the enhancement is 7.33% (inactive).
The value for `CCc1ccc(NC(=O)c2cc(S(=O)(=O)NC3CCCCCC3)ccc2F)cc1` was 3.53% (inactive); that for `O=C(O)c1ccc(Nc2nc(-c3ccccc3)c3cc(Br)ccc3n2)cc1` was 7.15% (inactive); that for `COc1ccc(CN2CCN(C(=O)CCC(=O)Nc3nnc(C(C)C)s3)CC2)cc1F` was -5.21% (inactive).
Consider `COc1ccc(Cc2nc3ccc(C(=O)NCc4ccccc4Cl)cc3o2)cc1`, for which the enhancement was 3.9% (inactive).
Take `CC(C)(C)c1ccc(C(=O)N2CCC(c3nc(-c4ccc(S(=O)(=O)N5CCCC5)cc4)no3)CC2)cc1`: the enhancement was -2.71% (inactive).
On to `CCOc1ccc(N(CC)C(=O)c2noc3c2COc2ccc(C)cc2-3)cc1`, for which the enhancement was -7.18% (inactive).
The value for `Cc1ccc(Nc2c(-c3ccc(N(C)C)cc3)nc3nc[nH]n23)cc1` was 1.88% (inactive).
For the molecule `C/C(=C\c1ccco1)CN1CCC(N2CCC(C(=O)N3CCOCC3)CC2)CC1`, the enhancement was 46.7% (active).
For `CCOc1ccc(N(CC)C(=O)c2cc3c(=O)oc4ccccc4c3s2)cc1`, the enhancement is -1.26% (inactive).
Consider `Cc1ccc(S(=O)(=O)c2nnn3c2nc(N2CCN(c4ccccc4F)CC2)c2cc(Cl)ccc23)cc1C`, for which the enhancement was 15.1% (inactive).
In the case of `CCOC(=O)c1ccc(-n2c(CCC(=O)O)ccc2-c2ccccc2)cc1`, the enhancement is -12.3% (inactive) and 10.9% (inactive).
For the molecule `O=c1c(=O)n(Cc2c(F)cccc2Cl)ccn1Cc1ccccc1`, the enhancement was 6.97% (inactive).
`O=[S+]([O-])(c1ccc2c(c1)OCCO2)N1CCN([S+](=O)([O-])c2c(Cl)cc(Cl)cc2Br)CC1`: the enhancement is -1.85% (inactive).
On to `O=C(c1ccc2ccccc2n1)N1CCN(c2ccccc2Cl)CC1`, for which the enhancement is 2.59% (inactive).
`O=C1C(=O)N(CCCO)C(c2ccccc2)/C1=C(\O)c1ccc(Br)cc1` (stereo unspecified): the enhancement was 46.2% (active).
Turning to `Cc1cccc(NC(=O)CN2CCCN(S(=O)(=O)c3ccc(Br)s3)CC2)c1`, the enhancement is 9.87% (inactive).
As for `CCOC(=O)C1=C(O)/C(=C/c2ccc(OCC(=O)Nc3ccc(C)cc3)cc2)N=C1C`, the enhancement was -0.756% (inactive).
Turning to `CCc1ccc(NC(=O)CSc2nc3c([nH]c4ccccc43)c(=O)n2-c2cccc(OC)c2)cc1`, the enhancement was 2.51% (inactive).
Under `OCC1(CCc2ccccc2)CCN(Cc2ccc3nsnc3c2)CC1` stands -4.46% (inactive).
For `Cc1cccc(N2CCN(C(=O)CN(C)S(=O)(=O)c3ccc4c(c3)CCC(=O)N4)CC2)c1C`, the enhancement is 2.84% (inactive).
On to `Cc1ccc(N2CCN(S(=O)(=O)c3ccc(F)cc3)CC2)c(C)c1`, for which the enhancement is 32% (active).
Regarding `CC(C(=O)N(C)CC(=O)Nc1ccccc1C(F)(F)F)N1C(=O)c2ccccc2C1=O` (stereo unspecified), the enhancement is 35.3% (active).
As for `O=C(Cn1c[n+](CC(=O)c2ccc([N+](=O)[O-])cc2)cn1)c1ccc([N+](=O)[O-])cc1`, the enhancement is -6.86% (inactive) and 34.2% (active).
In the case of `Cc1cc(C)c2oc(C(=O)Nc3c(C(=O)Nc4ccccc4)oc4ccccc34)cc(=O)c2c1`, the enhancement is -1.76% (inactive).
The value for `CC(=O)c1ccc(N2CCN(C3C(=O)c4ccccc4N3C(C)=O)CC2)cc1` (stereo unspecified) was -5.78% (inactive).
Under `CCOC(=O)CSc1nccc(N(C)C)c1C#N` stands 36.1% (active); under `COc1cc2c(cc1OC)C(COc1ccc(F)cc1)N(C(=O)c1ccccc1F)CC2` (stereo unspecified), -0.875% (inactive); under `O=S(=O)(c1ccccc1)c1nc(-c2ccc(Cl)cc2Cl)oc1N1CCCCC1`, 2.85% (inactive).
The value for `CCCC(=O)Nc1ccc(NC(=O)c2sc3ccccc3c2Cl)cc1` was -1.06% (inactive); that for `NS(=O)(=O)c1cccc(NC(=O)CSc2nc3ccccc3n2-c2ccccc2)c1` was 41.7% (active).
On to `Cc1ccccc1NC(=O)Cn1c(=O)n(CCCCC(=O)NCc2ccccc2Cl)c(=O)c2ccccc21`, for which the enhancement was 2.95% (inactive).
The value for `Cc1cc(C(=O)CCl)c(C)n1CC1COc2ccccc2O1` (stereo unspecified) was 45.8% (active); that for `Cc1ccc2oc(C(=O)Nc3ccc(S(=O)(=O)N4CCCCCC4)cc3)cc(=O)c2c1` was 0.734% (inactive); that for `CCOc1ccc(Nc2ncnc3scc(-c4ccc(OC)cc4)c23)cc1` was -0.508% (inactive).
Under `O=c1cc(CSc2ncn[nH]2)[nH]c2ccc(F)cc12` stands 0.991% (inactive); under `CCc1[nH]nc(C(=O)N2CCCC(CO)(Cc3ccc(F)cc3F)C2)c1C` (stereo unspecified), -3.46% (inactive); under `CCCCn1c(N)c(N(CCOC)C(=O)c2cccc(S(=O)(=O)N(C)c3ccccc3)c2)c(=O)[nH]c1=O`, -3.31% (inactive).
Under `O=C(CN1CCN(c2ncccn2)CC1)Nc1ccccc1C(F)(F)F` stands 0.988% (inactive).
Turning to `Cc1cccc(-c2nc(SCC(=O)Nc3cc(C)on3)c3c(=O)n(C)c(=O)n(C)c3n2)c1`, the enhancement was 2.9% (inactive).
For `CCCN(CCC)CCCNC(=O)Cn1ncc2c3ccccc3n(Cc3ccccc3)c2c1=O`, the enhancement is 3.33% (inactive).
For `COc1ccccc1N1CCN(c2ccc(=O)n(CC(=O)NCc3ccc(OC(C)C)cc3)n2)CC1`, the enhancement is 2.06% (inactive).
Consider `C[n+]1ccc(C(=O)NCc2ccccc2)cc1`, for which the enhancement is -9.31% (inactive).
Under `O=C(CNC(=O)c1ccco1)OCC(=O)c1ccccc1` stands 14.7% (inactive).
For the molecule `O=C(Nc1ncccn1)c1cccs1`, the enhancement was 35.8% (active).
On to `COc1ccc(C2CC(=O)Nc3c2c(=O)nc2c(C)cccn32)cc1OC` (stereo unspecified), for which the enhancement was 15% (inactive).
In the case of `CCCn1c2ccccc2c2cnn(CC(=O)N(C)c3ccccc3CC)c(=O)c21`, the enhancement is 33.2% (active).
Under `CCOc1ncccc1C(=O)OCC(=O)NC1CC1` stands 6.62% (inactive); under `Cc1nn(-c2nc(-c3ccccc3)cc(C(F)(F)F)n2)c(C)c1Cl`, -7.42% (inactive).
The value for `O=C(Nc1ccccc1)c1ccccc1NC(=O)C(F)(F)F` was -2.9% (inactive); that for `COc1ccc(CCNC(=O)c2cnc3sc(N4CCCCCC4)nn3c2=O)cc1OC` was 7.34% (inactive); that for `CC(=O)N1CCN(CC(=O)Nc2ccc(C)c(F)c2)CC1` was 47.8% (active).
Regarding `COc1ccccc1CNC(=O)c1ccc(-n2c(C)cc3c2CCCC3)cc1`, the enhancement was -0.647% (inactive).
For `Cc1nc2cccnc2nc1C`, the enhancement was 1.62% (inactive).
The value for `COc1ccccc1Nc1c2c(nc3ccc(NC(=O)/C=C/c4cc(OC)c(OC)c(OC)c4)cc13)CCCC2` was 0.792% (inactive).
